{"source": "PubChem BioAssay (NCI)", "note": "Compounds without any hit were thinned out: in the full panel of roughly 79,000, 15% have a hit. Unmarked numbers belong to inactive results. Active and inactive are the calls of the source. Cut-off read from the data, not from the text of the source: active = growth inhibition above about 70%; inactive = the rest."}
{"assay": "NCI Yeast Anticancer Drug Screen. Data for the mec2-1 strain (AID 157)", "details": "S. cerevisiae mec2-1 strain, at 50.0 µM, stronger effect = higher value", "procedure,_shortened": "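Vehicle-treated cultures served as reference for growth inhibition of compound-exposed mec2-1 yeast.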"}
{"compound": "Nc1ncnc(N2CCOCC2)c1N", "growth inhibition": "29.6%"}
{"compound": "CN(C)c1ccc2c(NCCCCCCNc3ccnc4cc(N(C)C)ccc34)ccnc2c1", "growth inhibition": "91.2% (active)"}
{"compound": "CC(C)N=Cc1cc(Br)cc(Br)c1O.CC(C)N=Cc1cc(Br)cc(Br)c1O.[Co]", "growth inhibition": "90.6% (active)"}
{"compound": "O=C1c2ccc(O)cc2C(=O)c2c1ccc(O)c2O", "growth inhibition": "67.3%"}
{"compound": "COc1cc2c[n+](C)c3c4cc(OC)c(OCc5ccccc5)cc4c(OCc4ccccc4)cc3c2cc1OC", "growth inhibition": "53.7%"}
{"compound": "O=C(Nc1ccc(Cl)cc1)OCC1C2C=CC(C2)C1CO", "note": "(stereo not given)", "growth inhibition": "75.7% (active)"}
{"compound": "Cn1nc(-c2ccccc2NC(=O)C(F)(F)F)c(=O)n(C)c1=S", "growth inhibition": "43.9%"}
{"compound": "OCc1c2c(cc3c1CC1(C3)Cc3cc4c(c(CO)c3C1)CCC4)CCC2", "growth inhibition": "24.3%"}
{"compound": "O=C(C[n+]1ccccc1)N=N/C(C(=O)Nc1c(Cl)c(O)c2ccccc2c1O)=C1/C(=O)Oc2cc(O)ccc2C1=O", "growth inhibition": "95.8% (active)"}
{"compound": "Cc1cc(Cl)c(O)c(-c2cc(-c3ccccc3O)c(C#N)c(N)n2)c1", "growth inhibition": "52.1%"}
{"compound": "CCCCNc1ncc(OCC)c(NCCCC)n1", "growth inhibition": "88.9% (active)"}
{"compound": "C#CCCCCCOC(=O)c1cc([N+](=O)[O-])cc([N+](=O)[O-])c1", "growth inhibition": "99% (active)"}
{"compound": "C=C(C)C1(C(=O)OCC(Cl)(Cl)Cl)NC(=O)C(NC(=O)COc2ccccc2)=CO1", "note": "(stereo not given)", "growth inhibition": "86.8% (active)"}
{"compound": "Cc1ccc(SCC#CC#CCS(=O)c2ccc(C)cc2)cc1", "note": "(stereo not given)", "growth inhibition": "98.5% (active)"}
{"compound": "CCCCCCCCCCCCCCCC1C(N)C(=O)N(C)N1C", "note": "(stereo not given)", "growth inhibition": "91.2% (active)"}
{"compound": "O=c1c(O)cc2c(O)oc3c(=O)c(O)c(O)c4c(O)oc1c2c43", "growth inhibition": "57.2%"}
{"compound": "CCCCN(CCCC)CCNc1ccc(NS(=O)(=O)c2ccccc2)c2sc3ccccc3c(=O)c12", "growth inhibition": "97.8% (active)"}
{"compound": "CCOC(=O)CC(N)CC(=O)OCC", "growth inhibition": "39.1%"}
{"compound": "O=c1cc(Cl)c(Cl)nn1-c1ccccc1", "growth inhibition": "50.5%"}
{"compound": "CC(=O)Nc1ccc(-c2ccccc2)cc1[N+](=O)[O-]", "growth inhibition": "16.6%"}
{"compound": "O=C1OC(c2ccccc2)N/C1=C\\c1ccc2c(c1)OCO2", "note": "(stereo not given)", "growth inhibition": "-53.1%"}
{"compound": "CCOc1c(N=Nc2ccc(Cl)cc2)c(-c2ccccc2)nn1C(=S)S", "growth inhibition": "95.6% (active)"}
{"compound": "BrCN(CBr)c1ccc2c(c1)Cc1cc(Br)ccc1-2", "growth inhibition": "28.4%"}
{"compound": "COc1cc(NCCCCCCCC2CCCCN2)c2ncccc2c1", "note": "(stereo not given)", "growth inhibition": "79% (active)"}
{"compound": "Cc1cc(Br)cc(C)c1NC(=O)C(=O)C(C(=O)c1ccc2ccccc2c1)C1OC(=O)c2ccccc21", "note": "(stereo not given)", "growth inhibition": "14.3%"}
{"compound": "O=Cc1cc2c(s1)C(=O)c1sccc1C2=O", "growth inhibition": "91.8% (active)"}
{"compound": "C=C1CC2(CC(C(C)C)CCC2C)OC1=O", "note": "(stereo not given)", "growth inhibition": "-2.45%"}
{"compound": "CCSC(=Nc1nc2ccc(NC(C)=O)cc2s1)SCC", "growth inhibition": "98% (active)"}
{"compound": "CCOc1ccc2c(c1)n([O-])c1cc(Br)ccc1[n+]2=O", "growth inhibition": "86.3% (active)"}
{"compound": "CCCCC(CCCC)=NNC(=S)SC", "growth inhibition": "45.1%"}
{"compound": "COc1ccc2c(c1)CCc1c(CO)c(COC(=O)NC(C)C)n(C)c1-2", "growth inhibition": "97.7% (active)"}
{"compound": "CSc1cc2c(cc1N)Cc1ccccc1-2", "growth inhibition": "90.8% (active)"}
{"compound": "O=C1C=C(c2ccccc2)OC(c2ccccc2)C1", "note": "(stereo not given)", "growth inhibition": "41.8%"}
{"compound": "CCOc1ccc2nc([NH-])sc2c1.CCOc1ccc2nc([NH-])sc2c1.[Cl][Pt+2][Cl]", "growth inhibition": "35.5%"}
{"compound": "Cc1nc2c(Cl)nc(Cl)nc2s1", "growth inhibition": "98.5% (active)"}
{"compound": "Cc1cc(O)n(Cc2ccccc2)c(=O)c1", "growth inhibition": "9.75%"}
{"compound": "NCCC1=CCCCC1", "growth inhibition": "90.5% (active)"}
{"compound": "CCOC(=O)/C(=C\\n1c(=O)sc2ccccc21)C(=O)c1ccccc1", "growth inhibition": "50.5%"}
{"compound": "Cc1ccc(S(=O)(=O)Nc2ccccc2C=O)cc1", "growth inhibition": "99.3% (active)"}
{"compound": "CC1COC(c2cn[nH]c2C(N)=O)C1O", "note": "(stereo not given)", "growth inhibition": "21%"}
{"assay": "NCI Yeast Anticancer Drug Screen. Data for the sgs1 mgt1 strain (AID 161);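 note: 0% = growth of cultures given vehicle only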", "details": "S. cerevisiae sgs1 mgt1 strain, at 5.0 µM (retest, dose inferred, filed as 0.5), stronger effect = higher value", "procedure,_shortened": "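Test agents were incubated with a DNA-repair-mutant yeast strain. Growth was then read and compared against vehicle-treated controls.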"}
{"compound": "Nc1ncnc(N2CCOCC2)c1N", "growth inhibition": "3%"}
{"compound": "CN(C)c1ccc2c(NCCCCCCNc3ccnc4cc(N(C)C)ccc34)ccnc2c1", "growth inhibition": "16%"}
{"compound": "CC(C)N=Cc1cc(Br)cc(Br)c1O.CC(C)N=Cc1cc(Br)cc(Br)c1O.[Co]", "growth inhibition": "87% (active)"}
{"compound": "O=C1c2ccc(O)cc2C(=O)c2c1ccc(O)c2O", "growth inhibition": "46%"}
{"compound": "COc1cc2c[n+](C)c3c4cc(OC)c(OCc5ccccc5)cc4c(OCc4ccccc4)cc3c2cc1OC", "growth inhibition": "0%"}
{"compound": "O=C(Nc1ccc(Cl)cc1)OCC1C2C=CC(C2)C1CO", "note": "(stereo not given)", "growth inhibition": "2%"}
{"compound": "Cn1nc(-c2ccccc2NC(=O)C(F)(F)F)c(=O)n(C)c1=S", "growth inhibition": "14%"}
{"compound": "OCc1c2c(cc3c1CC1(C3)Cc3cc4c(c(CO)c3C1)CCC4)CCC2", "growth inhibition": "22%"}
{"compound": "O=C(C[n+]1ccccc1)N=N/C(C(=O)Nc1c(Cl)c(O)c2ccccc2c1O)=C1/C(=O)Oc2cc(O)ccc2C1=O", "growth inhibition": "19%"}
{"compound": "Cc1cc(Cl)c(O)c(-c2cc(-c3ccccc3O)c(C#N)c(N)n2)c1", "growth inhibition": "-28%"}
{"compound": "CCCCNc1ncc(OCC)c(NCCCC)n1", "growth inhibition": "0%"}
{"compound": "C#CCCCCCOC(=O)c1cc([N+](=O)[O-])cc([N+](=O)[O-])c1", "growth inhibition": "99% (active)"}
{"compound": "C=C(C)C1(C(=O)OCC(Cl)(Cl)Cl)NC(=O)C(NC(=O)COc2ccccc2)=CO1", "note": "(stereo not given)", "growth inhibition": "8%"}
{"compound": "Cc1ccc(SCC#CC#CCS(=O)c2ccc(C)cc2)cc1", "note": "(stereo not given)", "growth inhibition": "100% (active)"}
{"compound": "CCCCCCCCCCCCCCCC1C(N)C(=O)N(C)N1C", "note": "(stereo not given)", "growth inhibition": "-19%"}
{"compound": "O=c1c(O)cc2c(O)oc3c(=O)c(O)c(O)c4c(O)oc1c2c43", "growth inhibition": "41%"}
{"compound": "CCCCN(CCCC)CCNc1ccc(NS(=O)(=O)c2ccccc2)c2sc3ccccc3c(=O)c12", "growth inhibition": "54%"}
{"compound": "CCOC(=O)CC(N)CC(=O)OCC", "growth inhibition": "-56%"}
{"compound": "O=c1cc(Cl)c(Cl)nn1-c1ccccc1", "growth inhibition": "7%"}
{"compound": "CC(=O)Nc1ccc(-c2ccccc2)cc1[N+](=O)[O-]", "growth inhibition": "-2%"}
{"compound": "O=C1OC(c2ccccc2)N/C1=C\\c1ccc2c(c1)OCO2", "note": "(stereo not given)", "growth inhibition": "22%"}
{"compound": "CCOc1c(N=Nc2ccc(Cl)cc2)c(-c2ccccc2)nn1C(=S)S", "growth inhibition": "8%"}
{"compound": "BrCN(CBr)c1ccc2c(c1)Cc1cc(Br)ccc1-2", "growth inhibition": "1%"}
{"compound": "COc1cc(NCCCCCCCC2CCCCN2)c2ncccc2c1", "note": "(stereo not given)", "growth inhibition": "11%"}
{"compound": "Cc1cc(Br)cc(C)c1NC(=O)C(=O)C(C(=O)c1ccc2ccccc2c1)C1OC(=O)c2ccccc21", "note": "(stereo not given)", "growth inhibition": "10%"}
{"compound": "O=Cc1cc2c(s1)C(=O)c1sccc1C2=O", "growth inhibition": "84% (active)"}
{"compound": "C=C1CC2(CC(C(C)C)CCC2C)OC1=O", "note": "(stereo not given)", "growth inhibition": "23%"}
{"compound": "CCSC(=Nc1nc2ccc(NC(C)=O)cc2s1)SCC", "growth inhibition": "-1%"}
{"compound": "CCOc1ccc2c(c1)n([O-])c1cc(Br)ccc1[n+]2=O", "growth inhibition": "72% (active)"}
{"compound": "CCCCC(CCCC)=NNC(=S)SC", "growth inhibition": "3%"}
{"compound": "COc1ccc2c(c1)CCc1c(CO)c(COC(=O)NC(C)C)n(C)c1-2", "growth inhibition": "96% (active)"}
{"compound": "CSc1cc2c(cc1N)Cc1ccccc1-2", "growth inhibition": "3%"}
{"compound": "O=C1C=C(c2ccccc2)OC(c2ccccc2)C1", "note": "(stereo not given)", "growth inhibition": "-63%"}
{"compound": "CCOc1ccc2nc([NH-])sc2c1.CCOc1ccc2nc([NH-])sc2c1.[Cl][Pt+2][Cl]", "growth inhibition": "-1%"}
{"compound": "Cc1nc2c(Cl)nc(Cl)nc2s1", "growth inhibition": "20%"}
{"compound": "Cc1cc(O)n(Cc2ccccc2)c(=O)c1", "growth inhibition": "-67%"}
{"compound": "NCCC1=CCCCC1", "growth inhibition": "2%"}
{"compound": "CCOC(=O)/C(=C\\n1c(=O)sc2ccccc21)C(=O)c1ccccc1", "growth inhibition": "27%"}
{"compound": "Cc1ccc(S(=O)(=O)Nc2ccccc2C=O)cc1", "growth inhibition": "16%"}
{"compound": "CC1COC(c2cn[nH]c2C(N)=O)C1O", "note": "(stereo not given)", "growth inhibition": "7%"}
